We go through 48 molecules from PubChem BioAssay AID1986 (Sanford-Burnham Center for Chemical Genomics, 2009).

What is called inhibition is the change of the read-out against control, counted positive when it falls.

The whole screen tested about 290,000 compounds, of which about 890 (0.31%) were called active. Cut-off read from the data, not from the text of the source: active = inhibition mostly above about 52% (no sharp cut-off); inactive = mostly below about 76%. What follows is part of a selection rich in actives, with near analogues and random picks from the rest.

The nature of the assay: cell-free HIV fusion peptide-binding blockers – biochemical, uHTS, fluorescence dequenching, primary screen (AID 1986). The note with it: 30 min, stronger effect = higher value.
[1] abbreviates: measured here: repeat confirmation average inhibition, at 18.6 µM.

As for `CC(=O)Nc1cccc(CNCc2cccc(NC(C)=O)c2)c1`, the inhibition (at 20 µM) was -0.7% (inactive).

`COc1cc(/C=C2\SC(=Nc3ccc(N4CCOCC4)cc3)N(C)C2=O)ccc1OC(C)C(=O)O` (stereo unspecified): the inhibition (at 20 µM) is 0.3% (inactive).

Consider `O=C(O)c1cccc(N/N=C/c2ccc(OC(F)(F)F)cc2)c1`, for which the inhibition (at 20 µM) was 26.1% (inactive).

Consider `CC1=N/C(=C/c2ccco2)C(=O)O1`, for which the inhibition (at 20 µM) is 41.7% (inactive).

As to `COC/C=C/C1=CC2=CC(=O)C(C)(OC(=O)C3CCCC3)C(=O)C2=CO1` (stereo unspecified), the inhibition (at 20 µM) is 35.3% (inactive).

Consider `CC(C)CN1CCC(=O)N(CCN=[N+]=[N-])CC1`, for which the inhibition (at 20 µM) is -1.2% (inactive).

As for `COc1cc(N2CCCC2)c(OC)cc1C=O`, the inhibition (at 20 µM) is -2.7% (inactive).

For `COc1cccc(/C=N/NC(=O)c2[nH]c(C)c(C(=O)N/N=C/c3cccc(OC)c3O)c2C)c1O`, the inhibition (at 20 µM) is 4.6% (inactive).

Consider `Cc1ccc(NC(=O)c2ccc3nsnc3c2)c(Cl)c1`, for which the inhibition (at 20 µM) was 1.6% (inactive).

As to `COc1cc(/C=C2\SC(=O)NC2=O)ccc1Oc1ccc([N+](=O)[O-])cc1[N+](=O)[O-]`, the inhibition (at 20 µM) was 63% (active).

Consider `CNC(=S)N1CCN(S(=O)(=O)c2ccc3ccccc3c2)CC1`, for which, where the note is “at 20 µM”, the inhibition is -0.9% (inactive).

Turning to `CCCN(CCC)Cc1cc2ccccc2c2c1COC2`, under “at 20 µM”, the inhibition is 1.9% (inactive).

Consider `CN(C(=O)COC(=O)CNC(=O)c1ccccc1Cl)c1ccccc1`, for which the inhibition (at 20 µM) is -0.3% (inactive).

With `O=C1C(=Cc2cccn2-c2ccc(O)cc2)C(=O)c2ccccc21`, the inhibition is, setting by setting: (at 20 µM) 63.1% (active); under setting [1], 70.3%.

Turning to `CC1(C)C(=O)OC(c2cccs2)C(C)(C)C1=O` (stereo unspecified), for the setting “at 20 µM”, the inhibition is 0.5% (inactive).

As to `CC1(C)CC(NCc2cccc([N+](=O)[O-])c2)CC(C)(C)N1`, the inhibition (at 20 µM) was -1.8% (inactive).

For the molecule `CC(=O)c1cccc(NC(=O)CSc2ccc(-c3ccc4c(c3)OCO4)nn2)c1`, under “at 20 µM”, the inhibition is 0.3% (inactive).

Regarding `CC(C)N1C(=O)S/C(=C\c2ccc(-c3ccc(Cl)c(C(=O)O)c3)o2)C1=O`, where the note is “at 20 µM”, the inhibition is 24.7% (inactive).

Take `COc1ccc(Nc2nc3ccccc3nc2NS(=O)(=O)c2cccs2)c(OC)c1`: the inhibition is, setting by setting: (at 20 µM) 51.5% (active); under setting [1], 64.5%.

Consider `c1ccc2c(c1)CC1(CCCCC1)n1nnnc1-2`, for which, where the note is “at 20 µM”, the inhibition was -1.4% (inactive).

Take `COc1cc(/C=C2/C(=N)N3N=C(C(C)C)SC3=NC2=O)ccc1OS(=O)(=O)c1ccccc1`: the inhibition (at 20 µM) was 22.3% (inactive).

With `C=CCN1C(=O)/C(=C\C=C2\N(C)c3ccccc3C2(C)C)SC1=S`, for the setting “at 20 µM”, the inhibition was 54.6% (active).

Turning to `Oc1c(Cl)cc(Cl)cc1C=Nc1ccc(N2CCOCC2)cc1`, the inhibition (at 20 µM) was 1.6% (inactive).

As to `O=C(NN=C1CCN(Cc2ccccc2)CC1)c1ccccc1O`, where the note is “at 20 µM”, the inhibition is 3.9% (inactive).

With `COc1ccc2c(c1)CC/C(=C/c1ccco1)C2=O`, the inhibition (at 20 µM) is 44.1% (inactive).

As to `COc1cc(/C=C2\SC(=O)NC2=O)ccc1Oc1ccc([N+](=O)[O-])cn1`, the inhibition (at 20 µM) was 13.1% (inactive).

Consider `Cc1cc(N2CCCC2)ccc1/C=C1/C(=O)N(C)C(=S)N1C`, for which, under “at 20 µM”, the inhibition was 9.5% (inactive).

Take `CCN(CC)C(=O)Cn1cc(S(=O)(=O)CC(=O)Nc2ccccc2C)c2ccccc21`: the inhibition (at 20 µM) is 1.2% (inactive).

`CCN(CC)c1nc2c3c(nc4c(c3c1C#N)CC(=O)N4c1ccc(Cl)cc1)NC(C)=N2`: the inhibition (at 20 µM) was 16.3% (inactive).

As for `COc1ccccc1NC(=O)/C(C#N)=C/C=C/c1ccco1`, the inhibition (at 20 µM) was 24.1% (inactive).

As for `Cc1c(C(=O)N2CCC(C)CC2)cccc1[N+](=O)[O-]`, the inhibition (at 20 µM) was -0.4% (inactive).

With `COc1ccccc1NC(=O)C(C)OC(=O)C1CC(=O)N(c2ccc3c(c2)OCCO3)C1` (stereo unspecified), the inhibition (at 20 µM) was 1.1% (inactive).

`Cc1cc(/C=N/NC(N)=S)c(O)c(/C=N/NC(N)=S)c1`: for the setting “at 20 µM”, the inhibition was 88.3% (active).

`CCOC(=O)c1sc2nc3c(SCC(=O)O)cc(C(=O)c4ccccc4O)cn3c(=O)c2c1C`: the inhibition (at 20 µM) was 49.9% (inactive).

On to `CC1(C)OC(=O)C(=Cc2ccc(-c3ccc(Cl)c(C(=O)O)c3)o2)C(=O)O1`, for which the inhibition (at 20 µM) is 36.9% (inactive).

For the molecule `O=C(NCC1CCCO1)C1CCN(C2CCN(Cc3ccco3)CC2)CC1` (stereo unspecified), the inhibition (at 20 µM) was 1.6% (inactive).

On to `CN(Cc1cc(=O)n2ccsc2n1)Cc1nc2ccccc2c(=O)[nH]1`, for which the inhibition (at 20 µM) was -1.5% (inactive).

Regarding `Cc1ccccc1C(=O)Nc1ccc2c(C#N)c3nc4ccccc4nc3n2c1`, the inhibition (at 20 µM) is 92.7% (active).

Consider `CCOC(=O)N1CCC(N2C(=O)c3ccccc3C2Nc2cc(C)cc(C)c2)CC1` (stereo unspecified), for which the inhibition (at 20 µM) is -0.9% (inactive).

Take `O=C(O)c1ccc(-c2nc3ccccc3s2)o1`: the inhibition (at 20 µM) is 1.8% (inactive).

As for `Cc1c(C(=O)N2CCCC2)sc(NC(=O)c2cccs2)c1C#N`, the inhibition (at 20 µM) is 3.6% (inactive).

Take `O=C1NC(=S)S/C1=C\c1cc2ccccc2nc1N1CCCCC1`: the inhibition (at 20 µM) is 63.6% (inactive) and the inhibition under setting [1] stood at 28.2%.

For `CCCCC/S(CC1CC1(Cl)Cl)=N\S(=O)(=O)c1ccc(C)cc1` (stereo unspecified), the inhibition (at 20 µM) was 0.9% (inactive).

As to `CC1(C)Cc2nc3sc4c(N5CCCC5)nnnc4c3cc2CO1`, the inhibition (at 20 µM) was 0.1% (inactive).

For the molecule `COc1ccccc1N1C(C)=CC(=C(C#N)c2nc3ccccc3s2)C=C1C`, under “at 20 µM”, the inhibition was 26.5% (inactive).

On to `CC1=CN2C(=N)/C(=C/c3ccc(C)o3)C(=O)N=C2S1`, for which, under “at 20 µM”, the inhibition is 5.4% (inactive).

For `O=C(Nc1ccc(F)cc1F)C1CCN(C(=O)c2ccc(Br)cc2)CC1`, for the setting “at 20 µM”, the inhibition is 1.2% (inactive).

As to `O=C(COC(=O)CCc1ccc(S(=O)(=O)N2CCOCC2)cc1)NC(=O)NC1CCCCC1`, the inhibition (at 20 µM) is 0.6% (inactive).
